This note sets out measurements from PubChem BioAssay AID2629 (Broad Institute, 2010).

Out of some 320,000 compounds screened, about 1,900 (0.59%) were called active. The sample holds actives, similar compounds and a random draw of the others, so the mix is not that of the screen. No stated cut-off is given here; in the data, active means inhibition mostly above about 10% (no sharp cut-off); inactive means mostly below about 6.7%.

The target of this test is Protein LANA1 (Human herpesvirus 8 type P (isolate GK18)) (UniProt Q9QR71). Description: blockers of LANA interaction with H2A/H2B – biochemical, FP readout, HTS, primary screen (AID 2629). To be noted: cell-free LANA-H2A/H2B peptide, fluorescence polarization, stronger effect = higher value, concentration not given here.
Sequence of Protein LANA1 (Human herpesvirus 8 type P (isolate GK18)) (Q9QR71 whole entry, looked up): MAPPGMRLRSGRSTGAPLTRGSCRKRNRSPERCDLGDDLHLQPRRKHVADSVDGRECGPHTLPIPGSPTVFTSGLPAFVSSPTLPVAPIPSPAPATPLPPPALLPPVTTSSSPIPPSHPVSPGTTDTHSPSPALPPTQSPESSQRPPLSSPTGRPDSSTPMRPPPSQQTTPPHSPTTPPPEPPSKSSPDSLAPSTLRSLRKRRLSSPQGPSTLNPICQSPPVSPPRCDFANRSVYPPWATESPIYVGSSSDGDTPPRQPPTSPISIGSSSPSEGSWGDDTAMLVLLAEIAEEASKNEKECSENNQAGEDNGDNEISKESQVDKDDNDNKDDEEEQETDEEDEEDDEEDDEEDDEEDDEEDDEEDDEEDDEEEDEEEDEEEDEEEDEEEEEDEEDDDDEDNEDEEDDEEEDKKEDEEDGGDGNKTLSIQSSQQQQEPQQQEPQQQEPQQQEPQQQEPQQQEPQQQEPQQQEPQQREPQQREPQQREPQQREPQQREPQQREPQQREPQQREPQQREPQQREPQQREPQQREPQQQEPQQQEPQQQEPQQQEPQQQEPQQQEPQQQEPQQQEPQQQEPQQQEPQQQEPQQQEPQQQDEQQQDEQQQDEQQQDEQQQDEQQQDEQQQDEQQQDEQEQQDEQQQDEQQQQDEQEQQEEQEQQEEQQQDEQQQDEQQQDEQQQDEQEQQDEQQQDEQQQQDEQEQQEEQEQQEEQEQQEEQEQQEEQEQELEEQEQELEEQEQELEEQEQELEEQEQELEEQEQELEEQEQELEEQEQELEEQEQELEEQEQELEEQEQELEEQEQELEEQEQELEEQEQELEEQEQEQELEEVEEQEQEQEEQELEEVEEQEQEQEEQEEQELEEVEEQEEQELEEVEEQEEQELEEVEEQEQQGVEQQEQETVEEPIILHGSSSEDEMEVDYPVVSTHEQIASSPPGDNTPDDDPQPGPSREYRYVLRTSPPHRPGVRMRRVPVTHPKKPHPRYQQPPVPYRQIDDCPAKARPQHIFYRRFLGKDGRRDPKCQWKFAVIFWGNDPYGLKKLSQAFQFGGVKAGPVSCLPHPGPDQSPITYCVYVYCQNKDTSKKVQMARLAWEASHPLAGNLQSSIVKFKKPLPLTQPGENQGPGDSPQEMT
In the case of `C=C(C)CNC(=S)/N=c1\scc(C)n1CC`, the inhibition is 3.02% (inactive). For `CC(=O)Nc1cccc(NC(=O)c2c(-c3ccccc3)noc2C)c1` the value was 18.3% (active); for `COc1ccccc1C(=O)N1CCNC(=O)C1CC(=O)Nc1ccc(Cl)cc1` (configuration not stated), -4.24% (inactive).

Turning to `Cc1ccc(SC(C)C(=O)NCc2ccc(F)cc2)cc1` (configuration not stated), the inhibition was -1.45% (inactive). For `Cc1cc(C)cc(Oc2nc3c(C)cccn3c(=O)c2/C=C(\C#N)C(=O)NC2CCS(=O)(=O)C2)c1` (configuration not stated) the value was 18.8% (active); for `O=C(Nc1ccccc1F)c1ccc2c(c1)OCO2`, -1.38% (inactive); for `O=S(=O)(Nc1cc(Cl)ccc1N1CCOCC1)c1ccccc1Cl`, 16.7% (active).

Take `Cc1ccc(C(=O)CCC(=O)N(C)CC(=O)Nc2c(Cl)cccc2Cl)cc1`: the inhibition is 4.61% (inactive).

On to `CCOC(=O)c1nc(C)n(-c2ccc(Cl)cc2Cl)n1`, for which the inhibition is -1.22% (inactive). To `COc1ccc(/C(C)=N/N2CCOCC2)c(O)c1` belongs 25.4% (active); to `O=C(OCc1ccccc1F)c1ccc2c(c1)OCCO2`, -6.13% (inactive). To `NC(=O)C[n+]1cccc(C(N)=O)c1` belongs -3.37% (inactive). In the case of `Cc1ccc(CNC(=O)c2c(-c3ccccc3)noc2C)cc1`, the inhibition was -3.29% (inactive). For `C[C@H](NC(=O)c1ccccc1Cl)C(=O)OCC(=O)N1CCN(c2ccccc2)CC1` the value was 41% (active); for `O=C(Nc1cccc(F)c1)NC1CCCCCCC1`, 0.578% (inactive).

Consider `COc1ccc(NC(=O)CN(C)C(=O)c2cc(C3CC3)nn2-c2ccccc2)cc1`, for which the inhibition was -290% (inactive). For `CC(C)=N/N=C1/NC(=O)C(Cc2ccccc2)S1` (configuration not stated) the value was 0.219% (inactive); for `COc1ccc(OCC(=O)Nc2cc(C)c(Cl)cc2OC)c([N+](=O)[O-])c1`, 3% (inactive); for `c1ccc(CN=C2Nc3ccccc3CS2)nc1`, -3.85% (inactive). For `COC(=O)CNS(=O)(=O)c1ccc(Cc2ccc(S(=O)(=O)NCC(=O)OC)cc2)cc1` the value was 5.82% (inactive); for `NC(=O)COC(=O)c1sc2cc(F)ccc2c1Cl`, 0.759% (inactive).

Take `Oc1ccc(-c2[nH]ncc2-c2nc3ccccc3s2)c(O)c1`: the inhibition was 3.42% (inactive). As for `C[N+](C)(CCCCCC[N+](C)(C)CCCN1C(=O)c2cccc3cccc(c23)C1=O)CCCN1C(=O)c2cccc3cccc(c23)C1=O`, the inhibition was 0.475% (inactive). Turning to `O=C(CN1CCN(c2ccccc2O)CC1)NC(=O)NCc1ccccc1`, the inhibition is 2.65% (inactive). As to `Cc1nnc(SC(C(=O)c2ccccc2)c2ccccc2)[nH]c1=O` (configuration not stated), the inhibition was -2.85% (inactive). On to `O=C(CNCc1ccc(F)cc1)Nc1ccccc1-c1ccccc1`, for which the inhibition was -4% (inactive). To `Cc1ccc(S(=O)(=O)N2CCC(Oc3ccc(-n4cnnn4)cc3)CC2)cc1` belongs -4.09% (inactive); to `COc1ccc(S(=O)(=O)N(C)C[C@H]2Oc3c(NC(=O)Nc4ccc5c(c4)OCO5)cccc3C(=O)N([C@H](C)CO)C[C@@H]2C)cc1`, 16.9% (active); to `COc1ccc(NC(=O)C2CCC(CNc3c(N4CCCCC4)c(=O)c3=O)CC2)c(OC)c1` (configuration not stated), 2.53% (inactive). For `CC1=C(C(=O)OCc2ccccc2)C(c2ccco2)n2ncnc2N1` (configuration not stated) the value was -3.53% (inactive); for `CCN1C(=O)C(CC(=O)Nc2cc(C)ccc2C)SC1=Nc1ccc(S(N)(=O)=O)cc1` (configuration not stated), -5.5% (inactive); for `CCC(C)NC(=O)CSC1=Nc2ccccc2C2=NC(CCC(=O)NCc3ccco3)C(=O)N12` (configuration not stated), 4.12% (inactive). To `COc1ccc(OCCn2ccnc2C)cc1` belongs -0.22% (inactive).

As for `COc1ccc(C2C=C(c3ccc(Br)cc3)Nc3nc(NS(C)(=O)=O)nn32)cc1` (configuration not stated), the inhibition is 31.6% (active). To `CC(=O)NCC(=O)N1CCCC(C(=O)c2ccc3c4c(cccc24)CC3)C1` (configuration not stated) belongs -1.06% (inactive); to `FC(F)Oc1ccccc1C1CC(c2ccc(Br)s2)Nc2ncnn21` (configuration not stated), 2.23% (inactive); to `CCn1c(=O)c2ccccc2n(CC(=O)N2CCCc3ccccc32)c1=O`, 0.719% (inactive). In the case of `CCCc1cc(=O)[nH]c(SCC(=O)c2c(N)n(CC(C)C)c(=O)n(C)c2=O)n1`, the inhibition was -3.84% (inactive). For `COc1cc(NC(=O)c2[nH]cnc2C(N)=O)cc(C(=O)Nc2cccc(C(F)(F)F)c2)c1` the value was -1.33% (inactive). To `O=C(O)Cc1ccc(-c2ccccc2)cc1` belongs 54.5% (active); to `CCOc1ccc(S(=O)(=O)N(CC(=O)O)c2ccccc2)cc1`, 18.5% (inactive); to `O=C(NC(CC(=O)N1CCN(c2ccccc2)CC1)c1ccccc1)c1ccccc1Cl` (configuration not stated), 4.7% (inactive). For `O=C1C=CC(=O)N1c1ccc(N2CCCCC2)cc1` the value was 6.75% (active); for `COCCCNC(=O)Cc1ccc(-n2c(C)nc3cccnc32)cc1`, -0.715% (inactive).

`CC(=O)Nc1ccc(S(=O)(=O)Nc2ccc(N3CCCCC3)cc2)cc1`: the inhibition is 0.693% (inactive). `CCOc1c2ccc(C(=O)NCc3ccc4c(c3)OCO4)cc2nn1C`: the inhibition was 19.6% (active). Turning to `CC(C)Oc1ccc(C(=O)NC(C)(C)CO)cc1`, the inhibition is 2.55% (inactive). For `Cc1ccc(NS(=O)(=O)c2ccc(C(C)C)cc2)cc1S(=O)(=O)N1CCOCC1` the value was -10.5% (inactive). For `CC(C)C1N=C2c3ccccc3N=C(SCC(=O)c3ccc(O)c(O)c3)N2C1=O` (configuration not stated) the value was 13.1% (active); for `CCOc1ccc(C2=CC(c3ccccc3)n3ncnc3N2)cc1` (configuration not stated), -0.926% (inactive). For `FC(F)(F)c1nnc2c3ccccc3c(Cl)nn12` the value was 8.62% (inactive).

For the molecule `O=C(NCC1CCCO1)C1CCN(C2CCN(C(=O)C3CCCCC3)CC2)CC1` (configuration not stated), the inhibition is 0.649% (inactive). For `Cc1noc(C)c1S(=O)(=O)N(C)C[C@H]1Oc2ccc(NC(=O)C3CC3)cc2C(=O)N([C@H](C)CO)C[C@@H]1C` the value was 3.05% (inactive); for `Cc1ccc2c(c1)N(CC(=O)NCCCN1CCCCC1)C(=O)c1cccnc1O2`, 3.43% (inactive). As to `Cc1cccnc1NC(=O)Cn1c(=O)oc2ccccc21`, the inhibition was 10.8% (inactive). On to `COc1cccc(N2CC(C(=O)Nc3c(C)cccc3C)CC2=O)c1` (configuration not stated), for which the inhibition was -1.43% (inactive). To `COc1ccc(S(=O)(=O)N(C)C[C@@H]2Oc3ccc(NC(=O)Nc4c(C)noc4C)cc3C(=O)N([C@H](C)CO)C[C@@H]2C)cc1` belongs 4.41% (inactive).
